# Screens: PubChem, National Center for Advancing Translational Sciences (NCATS)
# Hits are enriched below; roughly 10% of the tested compounds scored in any of these assays.
# Lamin A splicing – changes lamin A minigene splicing in HeLa cells. HeLa LMNA splicing GFP/RFP minigene ratio, 48 h. Potency, µM (titrated, usually from 46.1 µM), usual class: inhibitors. 200,000 tested, 0.01% active; active means well fitted inhibition curve with a large enough effect in the signal ratio, with a control signal flat, not every such curve was filed as active; inconclusive means small, poorly fitted or top-dose-only effect, or effect the other way, or a change in a side signal; the % refers to the signal ratio
#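 S3 HeLa stable clones carrying a lamin A-EGFP splicing minigene plus DsRed2 were seeded at 600 cells/well in Opti-MEM with 2% FBS, pin-dosed and incubated 48 h at 37°C. Acumen cytometry (488 nm) gave the GFP/RFP total-intensity ratio.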
# HPGD block – HPGD (human) dehydrogenase inhibition; AID 894; 150,000 tested, 4.3% active; Potency, µM, actives largely listed as inhibitors; purified HPGD, NADH fluorescence kinetic, PGE2 substrate; P15428
#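 NADH formation kinetics: reaction with 30 uM PGE2 and 1 mM NAD+ (final), 20 nM enzyme, Tris-HCl pH 8 with Tween 20, after 15 min compound preincubation at room temperature. Fluorescence change, last versus first of five reads.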
# IMPase inh – IMPase inhibition in cells; P97697; CHO-M1 cells, IP1 accumulation, HTRF TR-FRET ratio; inhibition (IP1 accumulation), % at 46.1 µM; 120,000 tested, under 10 active; AID 901; active means well fitted curve in the direction sought with a large enough effect in the signal ratio, not every such curve was filed as active; inconclusive means small, poorly fitted or top-dose-only effect, or a change in a side signal; inactive means no such curve, though single readings can be large or run the other way; the % refers to the signal ratio;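 further: cells stimulated with carbachol in lithium chloride buffer; higher means more IMPase inhibition seen as more IP1 and lower FRET ratio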
#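 In this qHTS, compounds (final up to 46 uM) act on CHO-M1 cells that are then activated through the M1 receptor with carbachol, in pH 7.4 buffer containing 50 mM LiCl, for 30 min. IP1 accumulation is quantified by the IP-One immunoassay.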
# PNC inhibitor – perinucleolar compartment assembly inhibition. activity change (PNC), negative = inhibition, % at 10 µM. 140,000 tested, 3.1% active. PC3M PTB-GFP, PNC prevalence imaging, 16 h; stronger effect = lower value;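 active means readout at or below -70, meaning at least 70% loss of cells showing the perinucleolar compartment, a nuclear body marking cancer cells; inconclusive means readout between -30 and a set limit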
#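 Read-out is percentage of cells bearing a perinucleolar compartment, from automated 20x imaging of fixed, Hoechst-stained PC3M PTB-GFP cells. Cells were seeded 4 h, then exposed 16 h to compound (23 nl of library stock) in duplicate plates.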
# ALDH1A1 block – blocks purified human ALDH1A1 activity | P00352 | Purified ALDH1A1, NADH fluorescence, propionaldehyde substrate | Potency, µM (highest dose often 75.3 µM), actives largely listed as inhibitors | 220,000 tested, 7.3% active | AID 1030
# Target sequence (P00352 whole entry, looked up): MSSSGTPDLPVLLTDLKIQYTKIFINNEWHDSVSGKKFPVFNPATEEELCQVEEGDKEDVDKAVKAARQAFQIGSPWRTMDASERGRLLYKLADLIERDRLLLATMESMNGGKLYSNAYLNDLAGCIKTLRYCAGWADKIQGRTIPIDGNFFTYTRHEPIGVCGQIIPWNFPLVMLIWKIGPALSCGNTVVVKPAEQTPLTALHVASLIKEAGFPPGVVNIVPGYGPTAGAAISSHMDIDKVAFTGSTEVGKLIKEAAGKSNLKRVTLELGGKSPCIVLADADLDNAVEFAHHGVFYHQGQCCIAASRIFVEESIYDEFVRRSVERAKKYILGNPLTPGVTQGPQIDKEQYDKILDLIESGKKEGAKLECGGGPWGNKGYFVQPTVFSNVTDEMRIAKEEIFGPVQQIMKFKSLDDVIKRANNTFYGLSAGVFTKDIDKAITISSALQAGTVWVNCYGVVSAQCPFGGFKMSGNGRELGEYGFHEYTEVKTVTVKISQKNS
# KinaseGlo FLuc – counter-screen: inhibitors of Kinase-Glo firefly luciferase; 200,000 tested, 0.28% active; AID 1379; Q27757; Potency, µM (titrated, usually from 38.3 µM), usual class: inhibitors; Kinase-Glo luciferase, ATP luminescence, 8 min; active means well fitted inhibition curve with a large enough effect; inconclusive means small, poorly fitted or top-dose-only effect; further: nearly all actives have a fitted effect of over 60% in size
#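 Compounds were added to a substrate mix at pH 7.2 (50 mM imidazole, 10 uM ATP, within the enzyme's linear range), followed by Kinase-Glo detection reagent; luminescence was measured after 8 minutes at ambient temperature.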
# A number is an active result; 0 = inactive; ? = inconclusive; - = no result given; [ ] = dose if it differs, or a comment. Unless noted, the call rests on the fitted dose curve; in most records, active means well fitted inhibition curve with a large enough effect (not every such curve was filed as active); inconclusive means small, poorly fitted or top-dose-only effect, or another doubt; inactive means no such curve, though single readings can be large or run the other way.
SMILES,Lamin A splicing,HPGD block,IMPase inh,PNC inhibitor,ALDH1A1 block,KinaseGlo FLuc
COc1cc(Cl)c(S(=O)(=O)N2CCOCC2)cc1Cl,0,0,0,?,0,0
Cc1noc(/C=C/c2ccccc2F)c1S(=O)(=O)N1CCC(C(=O)N2CCOc3ccccc32)CC1,0,-,-,-,-,-
CC(C)CCNC(=O)CCCOc1cc(=O)n(C)c2ccccc12,?,16µM,0,0,0,0
COC(=O)/C=C1\S/C(=N/N=C/c2ccccc2)NC1=O,0,25µM,0,0,0,0
CCOC(=O)c1cnc(-n2nc(C)cc2C)nc1Nc1ccc(C)cc1,0,0,0,0,0,0
CCC(=O)N1CCCc2cc(S(=O)(=O)NCc3cccs3)ccc21,0,0,0,0,?,0
O=C(CSc1nc2c([nH]c3ccccc32)c(=O)n1-c1ccccc1F)Nc1ccccc1C(F)(F)F,0,-,-,-,-,-
Cc1ccc(C(=O)N2CCCC(c3nc4c(nnn4Cc4ccccc4)c(=O)[nH]3)C2)cc1 (stereo not given),0,3.5µM,0,?,?,0
CC1=CN2C(=N)/C(=C/c3cn(CCCOc4ccccc4C)c4ccccc34)C(=O)N=C2S1,0,?,-,0,?,0
COC(=O)CC1c2ccccc2C=C(/C=C/c2ccc3c(c2)OCO3)N1C(=O)OC (stereo not given),?,?,-,-,?,0[7.66 µM]
O=C(Nc1cc(Oc2ccc(Cl)cc2)cc([N+](=O)[O-])c1)c1ccco1,?,0,-,0,0,0
O=c1c(-c2ccc(F)c(F)c2)nc2cncnc2n1Cc1ccccc1,-,0,-,-,0,0
CN(C)S(=O)(=O)c1cccc(NC(=O)COC(=O)c2ccc([N+](=O)[O-])o2)c1,0,0,-,0,20µM,0
CCOC(=O)C1CCCN(C2CC(=O)N(c3ccc(N4C(=O)CC(N5CCCC(C(=O)OCC)C5)C4=O)cc3)C2=O)C1 (stereo not given),-,-,-,-,3.2µM,0
COc1ccc(C(=O)/C=C/c2ccc(OC)c(COc3ccccc3F)c2)cc1,0,0,?,?,2.5µM,0
CC(C)(C)OC(=O)N/N=C/c1ccc(N2CCOCC2)s1,?,0,-,?,0,0
CN(C)c1ccc(CNC(=O)CN2CCSc3ccc(S(=O)(=O)N(C)C)cc32)cc1,0,-,-,-,-,-
S=c1[nH]ncn1NCc1ccc(Cl)cc1Cl,-,-,-,-,1.4µM,0
Cc1c(/C=N/NC(=O)c2ccccc2O)c2ccccn2c1C(=O)c1ccc(F)cc1,?,28µM,-,0,0,0
Cc1nn(C)cc1CNC(=O)c1cnn2c1NC(c1ccc(Br)cc1)CC2C(F)(F)F (stereo not given),0,0,0,0,0,0
Oc1csc(Cc2nc(-c3ccccc3F)cs2)n1,-,-,-,-,18µM,0
Clc1ccc(N/N=C/c2cccnc2)cc1,?,0,0,?,25.1µM,0
Cc1cccc(CN2CCc3c(OCC(=O)NCc4ccco4)cccc3C2=O)c1,0,0,-,0,22µM,0
CCOC(=O)c1c(NC(=O)C(C)Sc2cn(C)c3ccccc23)sc2c1CCC2 (stereo not given),0,0,-,0,25µM,0
CC(Sc1ncc(C#N)c(N)n1)C(=O)Nc1ccccc1 (stereo not given),0,0,0,-111.7,0,0
SMILES,Lamin A splicing,HPGD block,IMPase inh,PNC inhibitor,ALDH1A1 block,KinaseGlo FLuc
O=C(c1cccc(F)c1)N1CCC2(CC1)CN(c1ccccn1)C2,-,?,-,-,?,0
CCOC(=O)C1CCCN(S(=O)(=O)c2ccc(C)cc2)C1 (stereo not given),0,0,0,0,8.91µM,0
CCCc1[nH]n(-c2nc3ccccc3s2)c(=O)c1C=NCC1CCCO1 (stereo not given),0,0,0,0,25µM,0
CC(C)Oc1ccc(C(=O)NC2=NCCS2)cc1,?,-,-,-,20µM,0
Cn1nccc1C(=O)Nc1ccc2c(c1)OCCO2,0,-,-,-,0,13µM
COc1ccc(NC(=O)c2c(N)no[n+]2[O-])cc1,-,-,-,-,0,0
C#CCSC1=C(C#N)C(c2cccs2)C(C(=O)OCC)=C(C)N1 (stereo not given),0,0,0,0,25.1µM,0
CCC(C)NS(=O)(=O)c1ccc(OCC(=O)Nc2ccc3c(c2)OCO3)cc1 (stereo not given),0,0,0,0,1.3µM,0
C=C(C)C(=O)c1cccs1,-,0,-,-,0,0
CC(=O)Nc1sc2c(c1CN1CCN(c3ccccn3)CC1)CCCC2,?,0,0,0,22µM,0
O=C1C(=O)c2ccccc2C(O)=C1C(CCc1ccccc1)C1=C(O)c2ccccc2C(=O)C1=O,-,?,-,-,?,0[7.66 µM]
COc1cccc(C(=O)NCC(=O)OCc2cc(=O)n3c(C)csc3n2)c1,0,-,-,-,-,-
COC(=O)c1ccc(C(=O)OC)c(NC(=O)CN2CCN(c3ccccc3OC)CC2)c1,0,0,0,0,?,0
CC(O)CNc1ccc(-c2nn(C)c(=O)c3ccccc23)cc1[N+](=O)[O-] (stereo not given),-,-,-,-,7.9µM,0
Cc1ccc(S(=O)(=O)Nc2ccccc2C(=O)O)c(C)c1,-,?,-,-,?,0
CCn1c(O)c(/C=C/C=C/C=Nc2ccccc2)sc1=S,0,-,-,-,?,0
N#C/C(=C/c1ccccc1[N+](=O)[O-])c1nnc2n1CCCCC2,0,2.5µM,0,?,22µM,0
N#CC1=C(N)Oc2cc3ccccc3cc2C1c1cccnc1 (stereo not given),0,28µM,0,-90,14µM,0
O=C(NC(=S)Nc1nc2c(s1)CSc1ccccc1-2)c1ccccc1,0,20µM,0,0,?,0
O=[N+]([O-])c1ccc2[nH]c(O)c(N=NC(=S)NCC3CCCO3)c2c1 (stereo not given),?,0,-,0,0.79µM,0
Cc1ccc(C(=O)NC(=S)Nc2ccc(NC(=O)c3cccs3)cc2)cc1[N+](=O)[O-],0,0,-,?,13µM,0
CCN(Cc1ccccc1)S(=O)(=O)c1ccc(S(=O)(=O)N(Cc2ccccn2)Cc2ccco2)cc1,0,0,0,?,0,0
O=C(OCn1ncc(Cl)c(Cl)c1=O)c1cccc(C(F)(F)F)c1,?,18µM,0,?,0.63µM,0
Clc1ccccc1Cn1nnc2c(Nc3ccccc3)ncnc21,?,0,0[9.22 µM],0,25.1µM,0
Cc1ccnc(Nc2nc3ccccc3o2)n1,?,0,0,0,0,13µM
Cc1cc2c(C)nc(Cc3ccccc3)nc2o1,0,0,0,0,8.91µM,0
